# GSTO1 counter – inhibitors of recombinant GSTO1, primary screen, counter-screen for RBBP9 inhibitor project, biochemical, fluorescence polarization | Glutathione S-transferase omega-1 (Homo sapiens), P78417 | activity-based probe fluorescence polarization | inhibition, % at 5.96 µM | actives 1.1% (n = 300,000);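 active = inhibition above the campaign mean inhibition plus 3 SD, cut at about 35% in these data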;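 also: 0% = GSTO1-1 with DMSO and 100% = wells lacking GSTO1-1 enzyme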
# Target sequence (P78417 whole entry, looked up): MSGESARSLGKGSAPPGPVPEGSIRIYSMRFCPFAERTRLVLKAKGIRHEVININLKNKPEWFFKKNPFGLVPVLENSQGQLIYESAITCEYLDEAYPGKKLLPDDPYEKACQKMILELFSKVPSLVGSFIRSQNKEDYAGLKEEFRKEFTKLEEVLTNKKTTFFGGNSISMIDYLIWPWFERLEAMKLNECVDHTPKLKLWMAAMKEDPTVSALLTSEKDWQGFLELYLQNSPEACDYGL
# LYPLA2 inh – LYPLA2 inhibitors, primary screen, counter-screen for PME1 inhibitor project, biochemical, fluorescence polarization, FP-Rh probe ABPP | AID 2177, 2009 | recombinant LYPLA2 | inhibition, % at 5.9 µM | actives 0.38% (n = 320,000) | Acyl-protein thioesterase 2 (Homo sapiens), O95372;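 active = inhibition above the screen-wide mean plus 3 SD, limit set per campaign, cut at about 26% in these data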;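 also: 0% = LYPLA2 with DMSO and 100% = wells lacking LYPLA2 enzyme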
# Fam108B counter – mouse Fam108B serine hydrolase inhibitors, primary screen, counter-screen for RBBP9 inhibitor project, biochemical, fluorescence polarization; recombinant Fam108B, FP-Rh probe fluorescence polarization; inhibition, % at 9.51 µM; actives 0.33% (n = 300,000); AID 1947, 2009;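 active = inhibition above the screen mean inhibition plus 3 SD, computed separately per campaign, cut at about 18% in these data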;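 also: inhibitors lower polarization as less probe binds the enzyme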
# LYPLA1 inh – LYPLA1 inhibitors, primary screen, counter-screen for PME1 inhibitor project, biochemical, fluorescence polarization, FP-Rh probe ABPP | Acyl-protein thioesterase 1 (Homo sapiens), O75608 | recombinant LYPLA1 | inhibition, % at 5.9 µM | actives 0.16% (n = 320,000);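 active = inhibition above the mean of all tested compounds plus 3 SD, set per campaign, cut at about 14% in these data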;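 also: inhibitors block serine hydrolase probe labeling of LYPLA1 so polarization falls; 0% = enzyme with DMSO and 100% = wells lacking LYPLA1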
# PME-1 primary – PME-1 inhibitors via competitive probe labeling, primary screen, biochemical, fluorescence polarization, FP-Rh probe, HTS; Protein phosphatase methylesterase 1 (Homo sapiens), Q9Y570; recombinant PME-1; inhibition, % at 5.9 µM; actives 0.53% (n = 320,000); AID 2130, 2009;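 active = inhibition above the campaign mean of all compounds plus 3 SD, cut at about 26% in these data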;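 also: competitive labeling of PME-1 active site by serine hydrolase directed probe; 0% = PME-1 with DMSO and 100% = wells lacking PME-1 enzyme; inhibitors block probe labeling so polarization falls and inhibition rises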
# Target sequence (Q9Y570 whole entry, looked up): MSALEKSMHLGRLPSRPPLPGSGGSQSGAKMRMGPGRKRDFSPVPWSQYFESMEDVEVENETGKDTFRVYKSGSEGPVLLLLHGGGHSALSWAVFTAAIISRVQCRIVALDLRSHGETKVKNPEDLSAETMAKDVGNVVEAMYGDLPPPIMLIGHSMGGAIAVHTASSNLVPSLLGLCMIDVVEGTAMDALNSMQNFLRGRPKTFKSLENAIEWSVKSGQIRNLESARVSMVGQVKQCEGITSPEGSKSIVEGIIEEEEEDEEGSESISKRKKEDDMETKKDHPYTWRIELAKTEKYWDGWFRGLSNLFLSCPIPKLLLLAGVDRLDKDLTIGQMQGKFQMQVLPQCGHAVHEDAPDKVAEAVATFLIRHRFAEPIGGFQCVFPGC
# PREPL inhibitor – PREPL enzyme inhibitors, primary screen, biochemical, fluorescence polarization; Prolyl endopeptidase-like (Homo sapiens), Q4J6C6; recombinant PREPL, fluorescence polarization activity-based probe; inhibition, % at 5.96 µM; actives 0.68% (n = 320,000); AID 2751, 2010; in the data active = inhibition above about 43%;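 also: 0% = enzyme with DMSO and 100% = wells lacking enzyme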
# GSTO1 confirm – GSTO1 inhibitor hit confirmation, counter-screen for RBBP9 inhibitor project, biochemical, fluorescence polarization, triplicate; shares compounds with GSTO1 counter; recombinant GSTO1, probe fluorescence polarization; inhibition, % at 5.96 µM; actives 54% (n = 2,400); AID 2176, 2009;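 active = inhibition above the primary screen's cutoff, its mean inhibition plus 3 SD, cut at about 35% in these data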;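 also: loss of polarization as inhibitors block binding of rhodamine sulfonate ester activity probe; 0% = GSTO1 with DMSO and 100% = wells lacking GSTO1 enzyme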
# GSTO1 recomb ABPP – inhibitors of purified human GSTO1, late-stage follow-up, biochemical, gel ABPP, SE-Rh probe, percent inhibition | shares compounds with GSTO1 counter | AID 463110, 2010 | inhibition, % at 1 µM | recombinant GSTO1, gel ABPP SE-Rh probe fluorescence | actives 30% (n = 130);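 active = inhibition of the enzyme GSTO1 above about 75%, limit read from the data; inactive = inhibition below that limit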
# Active calls of the source: *; . = no result shown. Compounds with a hit are over-represented: about 2% of the library has one in this group of screens.
SMILES,GSTO1 counter,LYPLA2 inh,Fam108B counter,LYPLA1 inh,PME-1 primary,PREPL inhibitor,GSTO1 confirm,others
CCOc1ccc(C(=O)Oc2cc(C)[nH]c(=O)c2[N+](=O)[O-])cc1,61*,7,2,1,6,6,2,
CCOc1c(OC(C)=O)ccc(/C=C2\N=C(SCC)SC2=O)c1[N+](=O)[O-],20,-1,2,-1,4,5,.,
Nc1ccccc1-n1cccc1,7,-12,-3,-8,-1,21,.,
Cc1ccc(C)n1-c1ccc(N(C)C)cc1,46*,-1,4,3,-5,23,6,
Cc1ccc(-c2cc(O)cc3sc(=O)oc23)cc1C,53*,-9,3,-11,0,-4,8,
CC[C@@]12C(=O)N(c3ccc(C)cc3)C(=O)N1[C@H](c1ccc(Br)cc1)[C@@H]1C(=O)N(C(C)(C)C)C(=O)[C@@H]12,4,-1,1,0,9,-6,.,
NC1=NC(=O)/C(=C/c2cc(Br)c(O)c(Br)c2)S1,41*,2,6,1,-6,6,81*,
COc1ccc(C(c2c(C)[nH]n(-c3ccccc3)c2=O)c2c(C)[nH]n(-c3ccccc3)c2=O)cc1OC,69*,-3,1,-4,5,28,22,
COc1cc(/C=N/n2c(-c3ccccc3)n[nH]c2=S)cc(OC)c1O,11,-4,-2,0,-1,-11,.,
COc1cc(C(=O)OCC(=O)NC2CC2)ccc1OCCC(C)C,.,9,.,2,3,11,.,
O=C(O)Cc1c[nH]c2cccc(O)c12,42*,1,11,2,-29,5,23,
O=C(N/N=C/c1ccc(-c2ccccc2[N+](=O)[O-])o1)c1cccnc1,51*,6,4,3,4,11,7,
CCCCn1c(N)c(N(CCOC)C(=O)CSc2ccccc2C)c(=O)[nH]c1=O,4,2,0,2,1,0,.,
O=C(CCc1nc2ccccc2s1)N1CCN(c2ccccc2)CC1,-3,1,4,-2,3,-41,.,
O=C(NC1CCCCC1)C(c1cccnc1)N(C(=O)CCl)c1ccccc1Cl (centres undefined),88*,8,1,2,5,14,83*,GSTO1 recomb ABPP=40
Cc1ccc2nc(C)cc(C(=O)OCC(=O)c3ccc(Cl)c([N+](=O)[O-])c3)c2c1,10,5,-1,0,3,8,.,
COc1ccc(NC(=O)CCN2CCN(S(=O)(=O)c3ccc(Br)cc3)CC2)cc1,71*,6,1,0,5,5,6,
CCOc1ccccc1N(CC(=O)NC1CCCC1)C(=O)CNC(=O)c1cccs1,5,-5,1,-4,3,2,.,
O=C1/C(=C\c2ccco2)SC(=S)N1C1CCCCC1,-3,-4,2,-3,-5,-5,.,
COC(=O)N/N=C/c1cc(N=Nc2ccccc2)ccc1O,5,0,4,-1,3,-21,.,
CCOC(=O)C1CCCN(C2=C(NS(=O)(=O)c3ccc(Br)cc3)C(=O)c3ccccc3C2=O)C1 (centres undefined),43*,-2,6,1,15,8,11,
O=C(Cc1nnc(NC(=O)c2ccccc2)s1)N/N=C\c1ccc(O)c(O)c1,39*,1,3,-6,-1,27,30,
Cc1c(C=O)c(Cl)n(C)c(=O)c1C#N,53*,4,5,2,4,10,84*,
Cc1ccc(NC(=O)c2ccc3c(c2)C(=O)N(c2ccccc2C)C3=O)nc1,.,-5,.,-6,3,17,.,
CCOc1ccc(C(C)=O)cc1Cn1c(=O)oc2ccccc21,1,-3,4,-3,0,-16,.,
SMILES,GSTO1 counter,LYPLA2 inh,Fam108B counter,LYPLA1 inh,PME-1 primary,PREPL inhibitor,GSTO1 confirm,others
Cc1ccc(S(=O)(=O)N[C@@H](Cc2ccccc2)C(=O)CCl)cc1,45*,6,-6,-1,4,-6,55*,
CC(NC(=O)C1CC1)C(c1cccs1)N1CCOCC1 (centres undefined),85*,9,-3,2,1,-6,7,
CCOC(=O)C1=C(Cc2ccc(F)cc2)C(=O)c2ccccc2C1=O,38*,4,7,-2,4,6,4,
CCOc1ccc(N(CC(=O)NC2CCCC2)C(=O)CSc2nnc(COc3ccccc3)o2)cc1,5,6,3,2,-10,18,.,
CN(C)c1ccc(N/C=C/C(=O)C(C)(C)C)cc1,83*,-5,6,-4,6,15,13,
c1cc2c(cc1C1CCCCC1)c1c3n2CCCNC3CCC1 (centres undefined),8,2,6,-2,-6,35,.,
C#CC(=O)N(c1cc(OC)ccc1OC)C(C(=O)NC1CCCC1)c1cccs1 (centres undefined),65*,1,-4,2,-5,22,68*,
COc1ccc(S(=O)(=O)Nc2ccc(O)c3ccccc23)cc1,70*,-1,4,0,9,24,9,
CCN(CC)c1ccc(NS(=O)(=O)c2ccc3c(c2)oc(=O)n3C)c(C)c1,70*,1,0,3,-1,19,70*,
COC(=O)c1ccc(CN2C(=O)NC(CC(C)C)C2=O)cc1 (centres undefined),10,1,-2,-1,2,0,.,
CCOC(=O)N1CCN(c2ccc([N+](=O)[O-])cc2)CC1,-2,3,0,-6,6,6,.,
COCC(C)OC(=O)c1c(N)n(CC(C)C)c2nc3ccccc3nc12 (centres undefined),45*,3,-1,1,-3,0,2,
O=C(CN1CCCCCC1)Nc1cc([N+](=O)[O-])ccc1Cl,57*,18,0,10,-10,16,14,
